Records with an inconclusive call do not appear. A number with no mark means an inactive call. Activity calls are given as the source filed them. Calls follow the shape of the dose curve; as a rule, active = well fitted inhibition curve with a large enough effect; inconclusive = small, poorly fitted or top-dose-only effect; inactive = flat fitted curve, though single readings scatter.
What follows are molecules tested on HaCat (assay: Cytotoxic Profiling of Annotated Libraries Using Quantitative High-Throughput Screening (AID 1296008; also: nearly all actives have a fitted effect of over 60% in size)). Details: Five cell lines viability, CellTiter-Glo ATP luminescence, 48-72 h; max response: active compounds read low.
In short: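 Cells exposed to compounds for 48 or 72 hr at 37 degrees Celsius. Viability read as ATP-coupled luminescence with CellTiter-Glo after 10 min at room temperature.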
`C[C@H]1CNCCc2ccc(Cl)cc21` was tested, and the max response was 2.82%. For `CC[C@H]1C[C@@H]2C[C@H]3c4[nH]c5ccc(OC)cc5c4CCN(C2)[C@@H]13`, the max response was -4.77%. `CCCN(CCC)CCc1c[nH]c2ccccc12` was tested, and the max response was -5.54%. `OC(c1ccccc1)(c1ccccc1)C1CCNCC1` gave a max response of -12.8%. For `C=CCOC(Cn1ccnc1)c1ccc(Cl)cc1Cl` (stereo unspecified), the outcome was “inactive”. `C[C@H]1C(=O)O[C@@H]2CCN3CC=C(COC(=O)[C@](C)(O)[C@]1(C)O)[C@H]23` was tested, and the outcome was “inactive”. For `Nc1ccc(N)cc1`, the outcome was “inactive”. `CCOC(=O)NC(O)C(Cl)(Cl)Cl` (stereo unspecified) was tested, and the outcome was “inactive”. For `CN1CCc2cc(Cl)c(O)cc2[C@H]2c3ccccc3CC[C@@H]21`, the outcome was “inactive”. In the case of `CCN(CC)CCOC(=O)C(C)(c1ccccc1)c1ccccc1`, the outcome is reported as “inactive”. `Cc1cccc(Cc2cnc[nH]2)c1C` gave a max response of -10%. In the case of `CCCCC1C(=O)NC(=O)N(C2CCCCC2)C1=O` (stereo unspecified), the outcome is reported as “inactive”. Molecule `COc1cc(C[C@@H](C)N)c(OC)cc1Br` has a max response of -1.26%. With `CC(C)=C[C@@H]1[C@@H](C(=O)OCc2coc(Cc3ccccc3)c2)C1(C)C` the outcome was “inactive”. `CNC(=O)NC(O)C(Cl)(Cl)Cl` (stereo unspecified) was tested, and the outcome was “inactive”. With `COP(=S)(OC)Oc1ccc(S(N)(=O)=O)cc1` the outcome was “inactive”. In the case of `O=C(CCCN1CCC(n2c(=O)[nH]c3ccccc32)CC1)c1ccc(F)cc1`, the outcome is reported as “inactive”. `Oc1c(Br)cc(Br)cc1Br` showed a max response of -13%. With `CC(C)C(Br)C(=O)NC(N)=O` (stereo unspecified) the max response was -11.8%. For `O=c1n(Cl)c(=O)n(Cl)c(=O)n1Cl`, the outcome was “inactive”. `C[C@]12C=CC(=O)C=C1CC[C@@H]1[C@@H]2CC[C@@]2(C)[C@H]1CC[C@]2(C)O` showed a max response of -43.5%.
% is scaled to controls: 0 for no effect and ±100 for the full control effect.
